From PubChem BioAssay (NCI)
About 83,000 compounds went through this panel and 20% of them were active in at least one assay; those are over-represented in the sample as a whole.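 Single-concentration screen, 48 h exposure, 96-well plates. Endpoint: percent growth. Below 10 = active.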 Values without a mark were called inactive. Active and inactive are the calls of the source.

How the values were obtained:
Assay in all cases: NCI-60 one-dose screen, 48 h (100 = growth as untreated, 0 = no growth, -100 = all killed)
Details in all cases: 10 µM unless noted
[1] = tested on: NCI-H23 lung
[2] = tested on: NCI-H226 lung
[3] = tested on: NCI-H322M lung
[4] = tested on: HOP-62 NSCLC
[5] = tested on: NCI-H460 lung
[6] = tested on: NCI-H522 lung
[7] = tested on: A549/ATCC NSCLC
[8] = tested on: 786-0 renal
[9] = tested on: COLO 205 colon
[10] = tested on: DU-145 prostate
[11] = tested on: K-562 leukemia
[12] = tested on: MALME-3M melanoma
[13] = tested on: MDA-MB-231 breast
[14] = tested on: RXF 393 renal
[15] = tested on: SF-268 CNS
[16] = tested on: SF-295 CNS
[17] = tested on: SF-539 CNS
[18] = tested on: UACC-257 melanoma
[19] = tested on: M14 melanoma

Row | SMILES | growth [1] | growth [2] [%] | growth [3] | growth [4] | growth [5] | growth [6] | growth [7] [%] | growth [8] [%] | growth [9] [%] | growth [10] [%] | growth [11] | growth [12] | growth [13] [%] | growth [14] [%] | growth [15] [%] | growth [16] | growth [17] | growth [18] [%] | growth [19] [%]
1 | CCOC(=O)c1cnc2ccccc2c1Cl | 96.9% | 99.2 | 122% | 99.6% | 93% | 92.1% | 104 | 94.3 | 96.2 | 98.3 | 116% | 126% | 85.4 | 127 | 99.5 | 107% | 85.9% | 109 | 92.2
2 | CN(C)c1ccc(/C=C/C(=O)c2ccc(-n3cc(CN4CCN(c5cc6c(cc5F)c(=O)c(C(=O)O)cn6C5CC5)CC4)nn3)cc2)cc1 | 80.3% | 81.7 | 77.5% | 67.3% | 32.5% | 48.5% | 82.2 | 33.2 | 105 | 51.7 | 21.9% | 89.2% | 65.3 | 45 | 35.7 | 81.2% | 27.9% | 88.3 | 60.9
3 | COC(=O)/C(CCC=C(C)C)=C1\[C@@H](OC(C)=O)C[C@@]2(C)[C@H]1C[C@@H](O)[C@H]1[C@@]3(C)CC[C@H](NCCN)[C@@H](C)[C@@H]3CC[C@@]12C | 88.7% | 83.5 | 83.5% | 93% | 99.6% | 86.9% | – | 73.5 | 80.3 | 65.4 | -7.67% (active) | 89.4% | 93 | 57.8 | 76.6 | 98.2% | 90.2% | 99.7 | 87
4 | COc1ccc(-c2csc(N(C(=O)N3CCN(c4cc5c(cc4F)c(=O)c(C(=O)O)cn5C4CC4)CC3)c3ccccc3)n2)cc1 | 4.28% (active) | 28.5 | 4.9% (active) | 9.2% (active) | 3.65% (active) | -21.8% (active) | 13.6 | 19.6 | 17.9 | 17.6 | 14% | 9.18% (active) | 28.3 | 35.8 | 22.9 | 3.69% (active) | 9.1% (active) | 12.4 | 26.6
5 | COCCn1cc(-c2nc(-c3cc4cccnc4n3CCOC)cs2)c2cc(OC)ccc21 | 61.5% | 63.1 | 39.5% | 74.7% | 40.2% | 16.7% | 46 | 58.5 | 44.3 | 72.4 | 0.391% (active) | 119% | 23.7 | 66.3 | 74.2 | 74.2% | 62.6% | 94.7 | 69.4
6 | CCOC(=O)c1cn2ncnc(Oc3ccc(NC(=O)NC4CCCCC4)c(Cl)c3)c2c1C | 68.8% | 92.6 | 85.2% | 79.9% | 96.4% | 67.1% | 58.7 | 81.6 | 96.9 | 96 | 82.6% | 58% | 58.2 | 83.8 | 84.9 | 96.7% | 51.2% | 90 | 83.9
7 | O=C1C(Cl)=C(Oc2ccccc2)C(=O)c2ccccc21 | 85.9% | 90.8 | 83.1% | 86% | 94.4% | -83.3% (active) | 100 | 94.1 | 32.3 | 122 | 37.2% | 76.3% | 81.4 | 96.8 | 79.3 | 76.6% | 75.2% | 89.9 | 96.2
8 | CC(=O)OC[C@]12CCC(C)(C)C[C@H]1[C@@]1(O)[C@H](O)C[C@@H]3[C@@]4(C)CCCNC(C)(C)[C@@H]4CC[C@@]3(C)[C@]1(C)CC2 | 106% | 102 | 98.1% | 107% | 110% | 93.6% | 106 | 101 | 117 | 111 | 106% | 106% | 103 | 117 | 106 | 102% | 103% | 101 | 92.4
